CCHF vOTU inh-1 – CCHFV vOTU protease inhibitors, primary screen, biochemical, Pep-AMC substrate, fluorescence; inhibition, % at 11.5 µM; actives 0.55% (n = 370,000)
Mtb FBA inh – Mtb FBA enzyme inhibitors, primary screen, biochemical, fluorescence, strain H37Rv. purified M. tuberculosis FBA, fluorescence read-out. actives 2.3% (n = 360,000). AID 588726, 2011. inhibition, % at 1 µM; in the data active = inhibition above about 27%
RecA intein inh – Mtb RecA intein splicing inhibitors, primary screen, biochemical, fluorescence, HTS. actives 0.75% (n = 290,000). Protein RecA (Mycobacterium tuberculosis (strain ATCC 25618 / H37Rv)), P9WHJ3. inhibition, % (concentration not given with the values). cell-free RecA intein splicing; in the data active = inhibition above about 30%
GDH-TPI inh – GDH-TPI coupling enzyme inhibitors, primary screen, artefact control for M. tuberculosis FBA inhibitor project, biochemical, absorbance, full deck. GDH-TPI coupled enzyme counterscreen, NADH absorbance. inhibition, % at 4.8 µM. actives 1.2% (n = 360,000). AID 588335, 2011
3CLpro inhibitor – SARS-CoV 3CLpro protease inhibitors, primary screen, biochemical, quenched FRET; recombinant SARS-CoV 3CLpro, quenched FRET peptide cleavage; Replicase polyprotein 1ab (Severe acute respiratory syndrome coronavirus), P0C6X7; actives 0.14% (n = 290,000); inhibition, % at 6 µM; AID 1706, 2009; in the data active = inhibition above about 12%
DUSP3 inh – VHR1 phosphatase inhibitors, primary screen, biochemical, absorbance, uHTS | recombinant VHR phosphatase, pNPP absorbance | inhibition, % at 13.3 µM | actives 0.52% (n = 290,000); in the data active = inhibition above about 50%
CCHF vOTU inh-2 – CCHFV vOTU protease inhibitors, confirmation, biochemical, Pep-AMC substrate, fluorescence; shares compounds with CCHF vOTU inh-1; Recombinant CCHFV vOTU; inhibition, % at 11.5 µM; actives 17% (n = 1,900)
Large screens that a line does not name were inactive (follow-up assays come after a bar, where shown). Only some compounds are listed: those with a hit (about 4.7% of all), similar ones and a draw of the others. Rule as the data show it, unless noted: active = inhibition above about 30%; inactive = the rest.

O=C(CSc1nnc(-c2ccccc2Br)o1)Nc1nncs1	CCHF vOTU inh-1 30 | CCHF vOTU inh-2 inactive
CCOC(=O)c1cccc(NC(=O)CN(C)S(=O)(=O)c2ccc(Br)s2)c1	none (no result: Mtb FBA inh, RecA intein inh, GDH-TPI inh, 3CLpro inhibitor, DUSP3 inh)
C=C1CC[C@@H]2[C@](C)(CCC[C@@]2(C)/C=C/[C@@H](O)C(C)(C)O)[C@H]1CC(=O)NCCS(=O)(=O)O	none (no result: RecA intein inh, 3CLpro inhibitor, DUSP3 inh)
CN=C1c2cc3cc(OC)ccc3n2CCN1Cc1ccccc1	CCHF vOTU inh-1 37 | CCHF vOTU inh-2 inactive
CC(Oc1cc2oc(=O)c3c(c2cc1Cl)CCC3)C(=O)NCCN1CCOCC1 (configuration not stated)	none
CN(C1=C(N2CCCCC2)C(=O)c2ccccc2C1=O)c1ccccc1	CCHF vOTU inh-1 41 | CCHF vOTU inh-2 inactive
C/C(=N\NC(=O)c1cc(O)ccc1O)c1cccc(NC(=O)c2cccc(Cl)c2)c1	CCHF vOTU inh-1 32 | CCHF vOTU inh-2 inactive
CCC(C)NC(=S)Nc1ccc2nc(N3CCN(CC)CC3)cc(C)c2c1 (configuration not stated)	none
Cc1c(C=O)c(=O)n(-c2ccccc2)n1-c1ccccc1	CCHF vOTU inh-1 32 | CCHF vOTU inh-2 inactive
CCCCCCCCN1C(=O)[C@H](CC(=O)N2CCN(C(=O)c3ccco3)CC2)C[C@@]2(C(=O)OC)CC(C)(C)CC=C12	CCHF vOTU inh-1 32 (no result: Mtb FBA inh, RecA intein inh, GDH-TPI inh, 3CLpro inhibitor, DUSP3 inh) | CCHF vOTU inh-2 inactive
Clc1ccccc1N=Nc1ccccn1	CCHF vOTU inh-1 84 (no result: RecA intein inh, 3CLpro inhibitor, DUSP3 inh) | CCHF vOTU inh-2 inactive
COc1ccc(-c2cc(C(=O)NN=Cc3ccccc3F)[nH]n2)cc1	none (no result: Mtb FBA inh, RecA intein inh, GDH-TPI inh, 3CLpro inhibitor, DUSP3 inh)
O=C(COC(=O)C1CC1)NC(=O)c1ccccc1	none (no result: RecA intein inh, 3CLpro inhibitor, DUSP3 inh)
COc1cccc(C2=Nc3cccc4cccc(c34)N2)c1	CCHF vOTU inh-1 30 | CCHF vOTU inh-2 inactive
CC(C)(C)OC(=O)N(Cc1ccccc1)Cc1cccc(OCc2cccc(NC(=O)C3CC3)c2)c1	CCHF vOTU inh-1 32 (no result: RecA intein inh, 3CLpro inhibitor, DUSP3 inh) | CCHF vOTU inh-2 inactive
COc1cc(C2Nc3cccc4cccc(c34)N2)ccc1O	CCHF vOTU inh-1 41 | CCHF vOTU inh-2 inactive
COC1=C(Nc2ccc(C)cc2)C(=O)c2ccccc2C1=O	CCHF vOTU inh-1 55 | CCHF vOTU inh-2 inactive
CN1C(=O)C(CC(=O)Nc2ccc(F)cc2)N(Cc2ccco2)C1=S (configuration not stated)	none
O=C(CCl)Nc1ccc(C(=O)NCC2COc3ccccc3O2)cc1 (configuration not stated)	none (no result: Mtb FBA inh, RecA intein inh, GDH-TPI inh, 3CLpro inhibitor, DUSP3 inh)
O=S(=O)(Nc1c(S(=O)(=O)c2ccccc2)c2nc3ccccc3nc2n1C1CCCCC1)c1ccccc1	CCHF vOTU inh-1 94 | CCHF vOTU inh-2 64
O=C1C(NS(=O)(=O)c2ccc(Br)cc2)=C(N2CCCCC2)C(=O)c2ccccc21	CCHF vOTU inh-1 33 | CCHF vOTU inh-2 inactive
O=C(N[C@@H](Cc1cccnc1)C(=O)N1CCC[C@H]1C(=O)NC1CCCC1)c1cccs1	none (no result: Mtb FBA inh, RecA intein inh, GDH-TPI inh, 3CLpro inhibitor, DUSP3 inh)
COc1ccc2nc3n(c(=O)c2c1)-c1ccc(Cl)cc1C(=O)NC3Cc1ccc(O)cc1 (configuration not stated)	none (no result: RecA intein inh, 3CLpro inhibitor, DUSP3 inh)
